The text below walks through data of PubChem BioAssay (NCATS).

Each structure is given as a SMILES string. A number with no mark means an inactive call. Results filed as inconclusive are left out. Calls of active or inactive are those of the source. Unless noted, calls come from the whole dose curve; as a rule, active = well fitted curve in either direction with a large enough effect (not every such curve was filed as active); inconclusive = small, poorly fitted or top-dose-only effect, or another doubt; inactive = flat fitted curve, though single readings scatter.

A short description of experiment [1]: AP1 Signaling Pathway (AID 357).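 Note: ME-180 reporter cells stimulated with EGF at its EC50 level; % is set by controls: 0 for no effect and ±100 for the full control effect.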 As to conditions: ME-180 AP-1-bla reporter, EGF-induced, beta-lactamase ratio, 5 h; at 17.2 µM (top of the series) unless noted. A digest of the protocol: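 In this screen, ME-180 cells in Opti-MEM with 0.5% dialyzed FBS received EC50 EGF and compound titrations for 5 h. AP-1 reporter beta-lactamase was detected via CCF4 ratio, giving AC50 for positive and negative modulators.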

The target in experiment [2] is Cytochrome P450 1A2 (Homo sapiens) (UniProt P05177). Description: p450-cyp1a2 (AID 410; calls by dose curve; note: potency is the fitted concentration of half-maximal effect). A digest of the protocol: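 20nM CYP1A2, 100uM Luciferin-ME (=Km), 100mM KPO4; cpd 10 min RT; +NADPH regen, 60 min RT; stop/detect 20 min; luminescence. Normalized to furafylline 57 uM = full inhibition.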
Chain of Cytochrome P450 1A2 (Homo sapiens) (P05177 whole entry, looked up): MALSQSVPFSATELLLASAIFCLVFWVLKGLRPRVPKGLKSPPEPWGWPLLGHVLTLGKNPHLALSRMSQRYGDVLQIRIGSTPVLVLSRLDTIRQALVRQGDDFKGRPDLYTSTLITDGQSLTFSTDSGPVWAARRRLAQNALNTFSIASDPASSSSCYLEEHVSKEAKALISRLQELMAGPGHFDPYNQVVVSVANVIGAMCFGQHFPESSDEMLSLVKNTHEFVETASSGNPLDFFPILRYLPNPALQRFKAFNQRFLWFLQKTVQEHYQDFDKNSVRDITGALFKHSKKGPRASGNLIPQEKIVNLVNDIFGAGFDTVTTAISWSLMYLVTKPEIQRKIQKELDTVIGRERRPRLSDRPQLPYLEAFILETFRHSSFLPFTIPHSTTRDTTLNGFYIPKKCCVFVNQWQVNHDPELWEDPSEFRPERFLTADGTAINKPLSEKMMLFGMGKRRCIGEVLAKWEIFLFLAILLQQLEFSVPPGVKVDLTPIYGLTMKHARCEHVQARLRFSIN
Experiment [3] in a line: Stat Signaling Pathway (AID 446).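 Note: ME-180 cervical cancer cells given 40 pM IL-6 alongside compound; SIE-controlled beta-lactamase reporter measured as 460/530 nm FRET emission ratio; % is set by controls: 0 for no effect and ±100 for the full control effect.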 As to conditions: ME-180 (cervical carcinoma) SIE beta-lactamase reporter, IL-6 stimulated, 5 h; at 17.2 µM (top of the series) unless noted. Summed up: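 FRET read-out (405 nm excitation, 460/530 nm emission) of a beta-lactamase reporter under a STAT-inducible element in ME-180 cervical carcinoma cells. Cells with compound receive 40 pM IL-6 for 5 h. Values are normalised to AC90 stimulation and AC90 JAK-inhibitor controls.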

Experiment [4] has as its target Glucocorticoid receptor (Homo sapiens) (UniProt P04150). Description: GR-GFP Redistribution (AID 450;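 active = compounds whose dose series gives a full or clear partial fitted curve of increased nuclear translocation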; note: potency is the fitted concentration of half-maximal effect).
The target is the same in experiment [5]. Description: GR-EFC Redistribution (AID 451; calls by dose curve; note: potency is the fitted concentration of half-maximal effect). As to conditions: CHO-K1 GR-EFC translocation, beta-gal luminescence, 2 h. Summed up: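 Translocation of GR-ED fusion to nuclear EA restores b-gal, read by luminescence after 1 h room-temperature detection. Engineered CHO-K1 biosensor cells, 1,000/well, exposed 2 h at 37 C to titrations up to 46 uM final.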
For experiment [6], the target named is Mitogen-activated protein kinase 10 (Mus musculus) (UniProt Q61831). Description: JNK3 AlphaScreen Assay (AID 530).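 Note: kinase came from lysate of stimulated human HepG2 cells; signal reports phosphorylation of biotinylated GST-cJun 1-79 at Ser73 with 10 µM ATP; % is set by controls: 0 for no effect and ±100 for the full control effect.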 A digest of the protocol:
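Kinase buffer: 20 mM Tris-HCl pH 7.6, 10 mM MgCl2, 1 mM DTT, 0.1 mM Na3VO4, 0.01% Tween-20; ATP 10 uM. Substrate biotin-GST-cJun(1-79), enzyme from activated HepG2 lysates. Detection by Ser73 phospho-antibody AlphaScreen.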
On the technique in general: Bead proximity is the source of the signal in Alpha formats.

The target in experiment [7] is 3',5'-cyclic-AMP phosphodiesterase 4B (Homo sapiens) (UniProt Q07343). Description: qHTS Assay for Inhibitors of PDE-IV (AID 607; active = well fitted activation curve with a large enough effect in the main read-out, with a control signal flat, not every such curve was filed as active; note: % of control where 0% means no effect). Summed up: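 Cell-based read-out of cAMP via a modified cyclic nucleotide-gated channel and membrane potential dye (535/590 nm) in HEK293 cells expressing PDE4 endogenously. Compounds tested up to 22.9 uM final; 100 uM RO 20-1724 reference.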
Chain of 3',5'-cyclic-AMP phosphodiesterase 4B (Homo sapiens) (Q07343 whole entry, looked up): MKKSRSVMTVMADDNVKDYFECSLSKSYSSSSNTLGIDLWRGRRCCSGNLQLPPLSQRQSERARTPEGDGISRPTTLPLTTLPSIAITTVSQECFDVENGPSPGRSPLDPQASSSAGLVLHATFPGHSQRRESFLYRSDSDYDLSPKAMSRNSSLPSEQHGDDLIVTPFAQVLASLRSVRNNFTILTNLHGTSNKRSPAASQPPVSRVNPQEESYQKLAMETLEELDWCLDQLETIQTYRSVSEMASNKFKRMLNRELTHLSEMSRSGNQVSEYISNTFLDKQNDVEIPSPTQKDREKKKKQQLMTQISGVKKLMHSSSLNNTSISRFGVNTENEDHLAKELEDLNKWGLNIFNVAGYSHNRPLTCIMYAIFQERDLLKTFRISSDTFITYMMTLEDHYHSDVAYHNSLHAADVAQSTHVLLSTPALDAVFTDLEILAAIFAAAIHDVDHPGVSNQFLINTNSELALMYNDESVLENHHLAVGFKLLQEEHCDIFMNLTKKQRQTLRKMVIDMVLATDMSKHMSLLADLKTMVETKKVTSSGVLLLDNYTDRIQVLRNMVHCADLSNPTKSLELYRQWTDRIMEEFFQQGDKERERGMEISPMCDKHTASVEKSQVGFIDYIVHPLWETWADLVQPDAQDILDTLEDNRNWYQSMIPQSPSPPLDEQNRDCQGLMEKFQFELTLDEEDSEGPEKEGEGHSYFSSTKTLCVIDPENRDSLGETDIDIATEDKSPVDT

Experiment [8] concerns the target Cytochrome P450 2C9 (Homo sapiens) (UniProt P11712). Description: qHTS Assay for Inhibitors and Substrates of Cytochrome P450 2C9 (AID 883; active = well fitted curve in the direction sought with a large enough effect; an effect the other way counts as inactive or inconclusive; note: nearly all actives have a fitted effect of over 60% in size; note: potency is the fitted concentration of half-maximal effect). A digest of the protocol:
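Turnover of Luciferin-H (100uM, KM) by 10nM human CYP2C9 was measured over 60 min at 37C with NADPH regeneration; inhibitors and some substrates reduce luminescence. Data normalized to sulphaphenazole 57uM.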

In experiment [9] the target is Cytochrome P450 2D6 (Homo sapiens) (UniProt P10635). Description: qHTS Assay for Inhibitors and Substrates of Cytochrome P450 2D6 (AID 891; active = well fitted curve in the direction sought with a large enough effect; an effect the other way counts as inactive or inconclusive; note: nearly all actives have a fitted effect of over 60% in size; note: potency is the fitted concentration of half-maximal effect). Summed up: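 Luminescent read-out of luciferin formed by 5 nM human CYP2D6 demethylating 30 uM Luciferin-ME EGE (Km level) over 60 min at room temperature after NADPH regeneration addition. Data normalized to full inhibition by 1.43 uM quinidine.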
Chain of Cytochrome P450 2D6 (Homo sapiens) (P10635 whole entry, looked up): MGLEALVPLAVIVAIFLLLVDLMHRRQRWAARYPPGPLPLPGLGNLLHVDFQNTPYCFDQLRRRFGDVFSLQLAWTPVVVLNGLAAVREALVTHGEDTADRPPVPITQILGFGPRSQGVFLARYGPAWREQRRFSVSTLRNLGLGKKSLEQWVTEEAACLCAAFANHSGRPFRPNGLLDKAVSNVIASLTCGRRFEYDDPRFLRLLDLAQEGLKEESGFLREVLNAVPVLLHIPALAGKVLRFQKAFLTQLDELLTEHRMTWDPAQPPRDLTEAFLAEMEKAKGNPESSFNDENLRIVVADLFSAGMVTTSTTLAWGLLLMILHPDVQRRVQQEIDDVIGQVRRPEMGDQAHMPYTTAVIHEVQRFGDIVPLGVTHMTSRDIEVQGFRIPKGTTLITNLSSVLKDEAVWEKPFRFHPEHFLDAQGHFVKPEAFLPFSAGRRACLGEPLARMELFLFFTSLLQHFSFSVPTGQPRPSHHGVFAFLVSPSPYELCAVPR
In general terms: In qHTS, concentration-response curves come from the screen itself.

Experiment [10] addresses Cytochrome P450 2C19 (Homo sapiens) (UniProt P33261). Description: qHTS Assay for Inhibitors and Substrates of Cytochrome P450 2C19 (AID 899; active = well fitted curve in the direction sought with a large enough effect; an effect the other way counts as inactive or inconclusive; note: % is set by controls: 0 for no effect and ±100 for the full control effect; nearly all actives have a fitted effect of over 60% in size). A digest of the protocol: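 Reactions contain 5nM enzyme, 10uM Luciferin-H EGE (KM) and 50mM KPO4; compound preincubates 10 min at 37C, NADPH regeneration starts turnover for 60 min. Luminescence after detection reagent gives activity.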

Experiment [11] is described as follows: NFAT Signaling Pathway (AID 444).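 Note: carbachol stimulus at about its EC50 of 1 µM final; % is set by controls: 0 for no effect and ±100 for the full control effect.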 As to conditions: Jurkat NFAT-bla M1, carbachol, beta-lactamase ratio, 5 h; at 17.2 µM (top of the series) unless noted. A digest of the protocol: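 Read-out: CCF4 FRET ratio (460 nm/530 nm) after 1 h RT dye loading, used for %activity and AC50 from titration series. Cells: Jurkat NFAT-β-lactamase/M1 line, treated with compound plus 1 uM carbachol for 5 h, 37 °C.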

In experiment [12] the target is Cytochrome P450 3A4 (Homo sapiens) (UniProt P08684). Description: qHTS Assay for Activators of Cytochrome P450 3A4 (AID 885; active = well fitted curve in the direction sought with a large enough effect; an effect the other way counts as inactive or inconclusive; note: nearly all actives have a fitted effect of over 65% in size). Summed up: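 Luminescent readout of luciferin formed from 25 uM Luciferin-PPXE (KM level) by 20 nM CYP3A4 in 200 mM KPO4, with 60 min NADPH-driven reaction at room temperature after 10 min compound exposure. Ketoconazole (57 uM) defined 100% inhibition.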

Experiment [13] in a line: qHTS Assay for Identification of Small Molecule Agonists for Thrombopoietin (TPO) Signaling Pathway (AID 917; active = well fitted curve in the direction sought with a large enough effect; an effect the other way counts as inactive or inconclusive; note: % is set by controls: 0 for no effect and ±100 for the full control effect). Summed up:
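Stimulation at the TPO EC50 (26 pM final) was used to detect activators. Ba/F3 mouse cells bearing human TPO receptor and a luciferase reporter under the Glycoprotein IIb promoter were exposed to compounds for 24 hrs at 37 C.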

In experiment [14] the target is Muscarinic acetylcholine receptor M1 (Rattus norvegicus) (UniProt P08482). Description: qHTS Assay for Antagonists of Acetylcholine Muscarinic M1 Receptor: Kinetic Measurement of Intracellular Calcium Response (AID 943; active = well fitted curve in the direction sought with a large enough effect; an effect the other way counts as inactive or inconclusive;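 note: Fluo-4 calcium signal as peak divided by basal fluorescence over 4 min; nearly all actives have a fitted effect of over 75% in size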). Summed up:
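Read-out: peak over basal Fluo-4 fluorescence, kinetic at 1 Hz for 4 min after EC80 carbachol (100 nM final). Rat M1-CHO cells, dye loaded 1 h at 37C, compound added 10 min before agonist.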

The target is the same in experiment [15]. Description: qHTS Assay for Antagonists of Acetylcholine Muscarinic M1 Receptor: Measurement of IP-One Response (AID 944; active = well fitted curve in the direction sought with a large enough effect; an effect the other way counts as inactive or inconclusive; note: nearly all actives have a fitted effect of over 75% in size). Summed up:
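Read-out: HTRF competition between d2-IP1 and Eu-cryptate anti-IP1 antibody, emission 620 and 665 nm. Stimulus was carbachol, EC80 (200 nM), for 30 min in M1-CHO cells (rat receptor), after 10 min compound pre-treatment.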

Experiment [16] concerns the target Pyruvate kinase (Leishmania mexicana) (UniProt Q27686). Description: qHTS Validation Assay for Inhibitors of Leishmania Mexicana Pyruvate Kinase (AID 945; active = well fitted curve in the direction sought with a large enough effect; an effect the other way counts as inactive or inconclusive;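 note: 0% = DMSO only neutral control wells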). A digest of the protocol: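 Read-out: luminescence from PKLight stop/detection reagent, data normalized to DMSO. Reaction: 0.2 nM E451W LmPYK, 0.5 mM PEP, 0.1 mM ADP, pH 7.2, 1 h room temperature.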
Experiment [17] deals with Pyruvate kinase PKM (Homo sapiens) (UniProt P14618). Description: qHTS Assay for Activators of Human Muscle Pyruvate Kinase (AID 954; active = well fitted curve in the direction sought with a large enough effect, not every such curve was filed as active;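 note: 0% = uninhibited enzyme and -100% = no enzyme or full thiadiazolimine inhibition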). Summed up:
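ATP production by PKM2 detected via luciferase luminescence after 1 h room-temperature reaction (0.1 nM enzyme, PEP at Km 0.5 mM, ADP 0.1 mM, pH 7.2 imidazole buffer). Inhibition scaled to no-enzyme control; activation referenced to 0.3 nM enzyme wells.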

The target of experiment [18] is Alpha-galactosidase A (Homo sapiens) (UniProt P06280). Description: Counterscreen for Glucocerebrosidase Inhibitors: qHTS Assay for Human alpha-Galactosidase at pH 4.5 (AID 992; active = well fitted curve in the direction sought with a large enough effect; an effect the other way counts as inactive or inconclusive; note: 0% is about no effect). A digest of the protocol:
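Fluorogenic 1536-well qHTS at pH 4.5 (citrate, Tween-20): 2 nM enzyme, 80 uM 4-MU-alpha-galactoside, 20 min room temperature, NaOH/glycine stop. Titration 0.7 nM to 77 uM, data normalized to no-enzyme and full-activity controls, Hill-fitted AC50.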
On the technique in general: The purpose of a counterscreen is to sort out artefacts and off-target activity.

Experiment [19] concerns the target alpha-glucosidase (Oryza sativa, rice) (UniProt Q653V4). Description: Counterscreen for Glucocerebrosidase Inhibitors: qHTS Assay for Rice alpha-Glucosidase at pH 5.0 (AID 997; active = well fitted curve in the direction sought with a large enough effect; an effect the other way counts as inactive or inconclusive;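 note: 0% = full activity with enzyme and -100% = basal without enzyme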). A digest of the protocol: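 Endpoint fluorogenic assay at pH 5.0: compounds (0.7 nM to 77 uM) titrated against 4 nM rice enzyme and 400 uM 4-MU-alpha-glucoside for 20 min at room temperature; NaOH/glycine stop, read ex 365/em 440 nm, Hill-fitted AC50.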

Chain of Cytochrome P450 2C9 (Homo sapiens) (P11712 whole entry, looked up): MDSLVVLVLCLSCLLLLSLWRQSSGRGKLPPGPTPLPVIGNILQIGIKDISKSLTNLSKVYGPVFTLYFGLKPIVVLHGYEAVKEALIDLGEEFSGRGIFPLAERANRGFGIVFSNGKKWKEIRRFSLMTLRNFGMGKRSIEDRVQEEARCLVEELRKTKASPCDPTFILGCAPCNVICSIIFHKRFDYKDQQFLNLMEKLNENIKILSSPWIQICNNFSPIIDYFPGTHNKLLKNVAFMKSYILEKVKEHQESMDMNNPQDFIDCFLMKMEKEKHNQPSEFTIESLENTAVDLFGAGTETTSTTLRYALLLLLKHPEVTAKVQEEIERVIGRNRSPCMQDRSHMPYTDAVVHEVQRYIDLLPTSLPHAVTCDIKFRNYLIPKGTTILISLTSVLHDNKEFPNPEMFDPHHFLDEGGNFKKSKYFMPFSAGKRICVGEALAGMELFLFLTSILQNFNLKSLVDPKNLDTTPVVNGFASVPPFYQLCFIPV
Chain of Glucocorticoid receptor (Homo sapiens) (P04150 whole entry, looked up, the tested form may be a part): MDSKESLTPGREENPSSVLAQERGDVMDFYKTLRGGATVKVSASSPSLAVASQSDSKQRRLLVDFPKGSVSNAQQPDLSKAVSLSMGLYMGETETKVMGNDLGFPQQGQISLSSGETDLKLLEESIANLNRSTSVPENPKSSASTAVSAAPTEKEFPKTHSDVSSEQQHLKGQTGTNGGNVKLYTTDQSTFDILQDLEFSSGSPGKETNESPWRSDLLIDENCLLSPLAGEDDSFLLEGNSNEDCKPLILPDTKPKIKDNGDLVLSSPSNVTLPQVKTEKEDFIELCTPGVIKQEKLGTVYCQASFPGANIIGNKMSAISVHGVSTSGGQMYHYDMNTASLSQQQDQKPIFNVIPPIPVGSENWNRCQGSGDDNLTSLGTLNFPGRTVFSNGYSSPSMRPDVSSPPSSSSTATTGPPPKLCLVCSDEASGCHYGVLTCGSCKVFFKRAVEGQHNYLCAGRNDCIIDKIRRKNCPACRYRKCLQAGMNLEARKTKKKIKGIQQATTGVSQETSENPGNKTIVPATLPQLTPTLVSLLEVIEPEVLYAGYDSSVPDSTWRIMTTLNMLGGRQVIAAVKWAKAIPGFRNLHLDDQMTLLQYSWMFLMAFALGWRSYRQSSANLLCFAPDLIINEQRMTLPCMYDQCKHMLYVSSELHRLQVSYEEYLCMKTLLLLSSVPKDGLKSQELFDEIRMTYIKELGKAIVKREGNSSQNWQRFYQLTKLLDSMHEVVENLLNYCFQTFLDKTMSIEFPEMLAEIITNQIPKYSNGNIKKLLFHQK
Chain of Muscarinic acetylcholine receptor M1 (Rattus norvegicus) (P08482 whole entry, looked up): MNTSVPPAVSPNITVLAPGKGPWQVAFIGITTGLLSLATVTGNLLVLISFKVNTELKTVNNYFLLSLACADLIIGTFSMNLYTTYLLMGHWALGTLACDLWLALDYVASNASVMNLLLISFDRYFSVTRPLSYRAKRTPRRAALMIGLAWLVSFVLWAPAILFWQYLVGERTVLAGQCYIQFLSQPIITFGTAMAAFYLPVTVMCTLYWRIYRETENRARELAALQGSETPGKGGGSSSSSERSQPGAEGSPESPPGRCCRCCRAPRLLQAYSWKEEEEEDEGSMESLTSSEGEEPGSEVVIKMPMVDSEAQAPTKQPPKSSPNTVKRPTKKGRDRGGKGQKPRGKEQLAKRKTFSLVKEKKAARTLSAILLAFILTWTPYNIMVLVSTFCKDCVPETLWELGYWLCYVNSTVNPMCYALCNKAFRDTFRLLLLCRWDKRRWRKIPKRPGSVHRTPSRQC
Chain of Cytochrome P450 2C19 (Homo sapiens) (P33261 whole entry, looked up): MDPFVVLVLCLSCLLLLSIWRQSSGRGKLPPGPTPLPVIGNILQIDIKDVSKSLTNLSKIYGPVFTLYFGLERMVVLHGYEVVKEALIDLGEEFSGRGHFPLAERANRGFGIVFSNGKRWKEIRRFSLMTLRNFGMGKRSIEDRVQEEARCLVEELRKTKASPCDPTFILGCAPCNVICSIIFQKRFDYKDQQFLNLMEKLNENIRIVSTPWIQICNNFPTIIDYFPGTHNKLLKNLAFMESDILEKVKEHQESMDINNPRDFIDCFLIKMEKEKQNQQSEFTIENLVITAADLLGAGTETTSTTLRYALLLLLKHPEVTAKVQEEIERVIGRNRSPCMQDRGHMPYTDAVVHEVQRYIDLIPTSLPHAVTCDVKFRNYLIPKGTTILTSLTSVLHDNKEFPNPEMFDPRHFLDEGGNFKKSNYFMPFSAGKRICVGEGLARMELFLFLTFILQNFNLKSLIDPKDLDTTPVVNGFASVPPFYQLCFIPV
Chain of Pyruvate kinase (Leishmania mexicana) (Q27686 2-499 E452W): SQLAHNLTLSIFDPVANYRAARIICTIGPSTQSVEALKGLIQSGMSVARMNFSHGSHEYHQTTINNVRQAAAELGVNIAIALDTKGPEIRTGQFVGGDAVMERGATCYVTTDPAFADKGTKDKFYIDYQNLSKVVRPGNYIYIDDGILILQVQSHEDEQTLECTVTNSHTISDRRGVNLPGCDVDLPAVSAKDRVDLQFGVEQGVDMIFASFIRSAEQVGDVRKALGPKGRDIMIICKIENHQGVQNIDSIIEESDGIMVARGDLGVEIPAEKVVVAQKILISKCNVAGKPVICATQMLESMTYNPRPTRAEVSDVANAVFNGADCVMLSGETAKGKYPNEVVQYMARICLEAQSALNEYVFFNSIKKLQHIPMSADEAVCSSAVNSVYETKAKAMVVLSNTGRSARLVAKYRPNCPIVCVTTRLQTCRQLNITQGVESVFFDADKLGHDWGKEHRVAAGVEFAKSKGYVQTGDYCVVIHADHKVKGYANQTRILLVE
Chain of Pyruvate kinase PKM (Homo sapiens) (P14618 whole entry, looked up): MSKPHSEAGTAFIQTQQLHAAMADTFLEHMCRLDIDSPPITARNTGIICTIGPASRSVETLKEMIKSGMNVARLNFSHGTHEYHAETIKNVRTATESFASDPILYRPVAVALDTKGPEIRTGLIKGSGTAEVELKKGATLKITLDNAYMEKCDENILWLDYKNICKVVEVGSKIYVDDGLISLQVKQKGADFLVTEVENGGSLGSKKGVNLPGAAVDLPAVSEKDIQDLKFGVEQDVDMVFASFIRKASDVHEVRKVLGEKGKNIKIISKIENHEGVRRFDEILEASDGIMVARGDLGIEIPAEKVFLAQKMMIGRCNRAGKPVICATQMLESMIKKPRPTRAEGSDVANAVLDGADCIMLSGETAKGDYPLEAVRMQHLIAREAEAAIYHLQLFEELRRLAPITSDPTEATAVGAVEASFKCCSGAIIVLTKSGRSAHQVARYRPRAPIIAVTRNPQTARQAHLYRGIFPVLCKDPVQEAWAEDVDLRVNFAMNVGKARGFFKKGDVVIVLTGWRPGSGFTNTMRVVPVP

Turning to `Cc1cc(Cc2cc(Cc3cc(C)cc(C(C)(C)C)c3O)c(C)cc2C)c(O)c(C(C)(C)C)c1`, the activity change, negative = inhibition was -2.73% [at 7.69 µM] in [1], -17.2% [at 2.29 µM] in [2] and -4.33% [at 11.4 µM] in [6]. The activity, negative = inhibition in [3] was -3.85% [at 7.69 µM]. Also, the values for the Potency in [4], in [5] and in experiment [8] were > 46 µM, > 9.22 µM and 3.16 µM (active), respectively. In addition, the Potency result in [7] is “inactive”.
As for `CCN1CCC[C@@H]1CNC(=O)c1c(OC)ccc(I)c1O`, in [1], the activity change, negative = inhibition is -2.43% [at 38 µM]. Also, the Potency was 15.8 µM (active) in [2], > 46 µM in experiment [4], > 46 µM in experiment [5] and 0.199 µM (active) in experiment [9]. In addition, in experiment [3], the activity, negative = inhibition is -4.45% [at 38 µM]. The Potency entry in experiment [6], in [7], in [8] and in experiment [10] was “inactive” each time.
`Nc1nonc1OCCc1ccccc1`: the values for the activity change, negative = inhibition in [1] and in [11] were 2.66% and 3.18%, respectively. In [3], the activity, negative = inhibition was -6.28%.
For the molecule `O=C1[C@@H]2C=CC=CC2=NC(=S)N1CCN1CCC(=C(c2ccc(F)cc2)c2ccc(F)cc2)CC1`, the activity change, negative = inhibition in [1] was 26.4% [at 38 µM]. Besides, the Potency entry in [2], in [6], in experiment [12], in experiment [13], in [14] and in experiment [15] was “inactive” each time. Further, in experiment [16], the Potency result is “inactive”. The activity, negative = inhibition in experiment [3] is 6.96% [at 38 µM]. Also, the Potency in experiment [4] and in experiment [5] was > 46 µM in each case. Further, the call in experiment [17], in [18] and in experiment [19] was inactive.
In the case of `Fc1ccccc1/C=N/n1cnnc1`, the activity change, negative = inhibition in experiment [1] is 3.64%; in [11], 1.1%. In addition, the activity, negative = inhibition in experiment [3] is 2.69%. In addition, in experiment [4], the Potency is > 20.6 µM.
As for `CCOC(=O)CC1=C(C(=O)OCC)C(c2ccc(OC)c(OC)c2)C(C#N)=C(N)O1` (stereo unspecified), the values for the activity change, negative = inhibition in experiment [1] and in experiment [11] were 1.15% and -21.5%, respectively. Also, in experiment [3], the activity, negative = inhibition was 5.77%.
For `OC[C@@H]1O[C@@H](n2cnc3c(NCCc4ccccc4)ncnc32)[C@@H](O)[C@H]1O`, the activity change, negative = inhibition in experiment [1] was -4.22% [at 38 µM]. The Potency entry in experiment [2], in [6], in [7], in experiment [8], in experiment [9] and in experiment [10] was “inactive” in each case. The activity, negative = inhibition in [3] was 0.109% [at 38 µM]. The Potency in experiment [4] and in [5] was > 46 µM in each case.
Turning to `N#Cc1ccc(OC(=O)c2ccc(N=C(N)N)cc2)cc1`, the activity change, negative = inhibition was -0.971% [at 7.69 µM] in [1] and 1.07% [at 11.4 µM] in experiment [6]. Moreover, the Potency in experiment [2] is 2.51 µM (active). Further, the activity, negative = inhibition in experiment [3] was -5.61% [at 7.69 µM].
